Screens as filed in PubChem BioAssay.
CBX7 inh: inhibitors of human CBX7 binding to H3K27me3 peptide. O95931. AlphaScreen His6-CBX7 / biotin-H3K27me3 peptide binding; hits give low values. normalised signal (fraction of DMSO) (concentration not given with the values). hit rate 1.1% among 66,000. AID 1224903; in the data active means normalised signal below about 0.5
Target sequence (O95931 whole entry, looked up): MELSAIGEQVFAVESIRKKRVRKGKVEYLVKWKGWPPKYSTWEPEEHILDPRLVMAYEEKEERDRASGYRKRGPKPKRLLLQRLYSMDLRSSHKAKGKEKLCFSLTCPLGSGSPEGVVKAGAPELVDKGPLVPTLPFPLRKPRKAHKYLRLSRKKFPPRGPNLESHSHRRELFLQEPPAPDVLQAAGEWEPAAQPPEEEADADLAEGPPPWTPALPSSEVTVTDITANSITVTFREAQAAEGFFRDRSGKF
A number is an active result; 0 = inactive; ! = repeats disagree. Many of the other results were omitted from the sample, so hits are more common in it than they were.

SMILES	CBX7 inh
CC1CCN(c2oc(COc3cccc(Cl)c3)nc2C#N)CC1	0
Fc1ccc(Nc2c(-c3ccccn3)nc3ccc(Br)cn23)cc1	0
COc1ccccc1CNC(=O)c1ccc2c(c1)ncn2-c1ccc(C)c(Cl)c1	0
CC(=O)N1CCC(N(C(=O)Nc2ccc(C)c(C)c2)C2CCCCCC2)CC1	0
Cc1oc(-c2cccc(Cl)c2)nc1CN1CCC(C(=O)NCCN(C)C)CC1	0
Cc1nnc(NC(=O)c2ccc(S(=O)(=O)N3CCCC3)cc2)o1	0.024
COc1ccc(NC(=O)Cn2ncc3c2-c2cc(C)ccc2OC3)c(OC)c1	0
COc1ccc(CCNC(=O)Cn2cnc3sc(C)c(C)c3c2=O)cc1OC	0
CCOc1ccc(-c2nc3cc(NC(=O)c4ccc(Cl)cc4)ccc3o2)cc1	0
O=C(c1ccccc1)c1ccc(-c2[nH]c(-c3cccc(Cl)c3)nc2-c2ccccc2)cc1	0
O=C(Cc1ccccc1)Nc1c2c(nc3ccccc13)CCC2	0
CCCN1CCN(C(=O)C2CCCN(c3nc4ccc(OCC)cc4s3)C2)CC1 (configuration not stated)	0.285
Cc1nnc(NC(=O)c2ccc(S(=O)(=O)N3CCCC(C)C3)cc2)o1 (configuration not stated)	0
COc1ccc(Cl)cc1NC(=O)CCc1nc(-c2cccs2)no1	0
O=C(Nc1ccc(F)cc1)c1cnc(N2CCN(c3ncccn3)CC2)c2ccccc12	0
CCCCn1cnc2cc(NCc3ccccc3OCC)ccc21	0.189
CC(C)n1cnc2cc(NCc3ccccn3)ccc21	0.227
CC(C)NC(=O)Cn1nc(-c2ccccc2)ccc1=O	0
COc1ccc(N2C(=O)C(CC(=O)Nc3ccccc3)N(Cc3ccc(C)cc3)C2=O)cc1 (configuration not stated)	0
Cc1noc(C)c1S(=O)(=O)Nc1ccc(C(=O)Nc2cccc(Cl)c2)cc1	0
COc1ccc(CNC(=O)CN2C(=O)CSc3ccccc32)c(OC)c1	0
CCCn1cnc2cc(NCc3ccccc3OCC)ccc21	0
N#Cc1cc(Oc2ccc(Br)cc2)nc2ccccc12	0
CCOC(=O)c1c(C)n(-c2ccc(C)cc2)c2ccc(OCC(O)CNC(C)(C)C)cc12 (configuration not stated)	0
COCCn1c(Cc2ccccc2)nc2ccccc21	0
SMILES	CBX7 inh
CCOc1ccc(NC2c3ccccc3C(=O)N2c2cccnc2)cc1 (configuration not stated)	0
COc1ccccc1OCCn1c(C2CC(=O)N(c3ccc(C)c(C)c3)C2)nc2ccccc21 (configuration not stated)	0
COc1ccc(-c2nc(-c3cccc4ccccc34)[nH]c2-c2ccc(OC)cc2)cc1	0
O=c1[nH]c2ncccc2c(=O)n1CCc1c[nH]c2ccccc12	0
CN(C)S(=O)(=O)c1ccc(C(=O)Nc2nnc(-c3ccc(F)cc3)o2)cc1	0.044
CCCCN(C)S(=O)(=O)c1ccc(C(=O)Nc2nc(-c3ccccn3)cs2)cc1	0.098
O=C(Nc1nnc(-c2ccc(Cl)cc2Cl)s1)c1ccc(S(=O)(=O)N2CCCC2)cc1	0
